PubChem BioAssay (NCI)
Compounds without any hit were thinned out: in the full panel of roughly 83,000, 20% have a hit.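 Negative percent growth values reflect cell death: -40 means 40% of the cells present at the start died, and -100 means all died.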 A number with no mark means an inactive call. The source made the active and inactive calls. How the source made its calls: active means growth percent below 10; inactive means the rest.

tested on: NCI/ADR-RES ovarian; test: NCI-60 one-dose screen, 48 h (100 = growth as untreated, 0 = no growth, -100 = all killed); conditions: 10 µM unless noted

SMILES | growth
CCOC(=O)c1ccccc1OC(=O)NNc1ccccc1 | 58.1%
CC(=O)n1c2ccccc2c2ccccc21 | 100%
CSc1ccc2c(c1)N(CCC1CCCCN1C)c1ccccc1S2 (stereo not given) | 65.6%
O=C(/C=C/c1cc2ccccc2[nH]c1=O)c1ccc(O)cc1 | 36.4%
COc1ccc(-c2c(-c3cc(OC)c(OC)c(OC)c3)noc2N)cc1 | 11.1%
Clc1ccc(-c2nc(-c3cccs3)no2)c(Cl)c1 | 103%
CC(C)C/C(=N\NC(=O)c1ccncc1)c1cc(Cl)ccc1O | 5.17% (active)
COc1ccc(/C=N/NC(=O)c2ccc(S(C)(=O)=O)cc2)cc1OC | 108%
CO[C@H]1/C=C/O[C@@]2(C)Oc3c(C)c(O)c4c(O)c(c(/C=N/N5CCN(C)CC5)c(O)c4c3C2=O)NC(=O)/C(C)=C\C=C\C(C)[C@H](O)[C@@H](C)[C@@H](O)[C@@H](C)[C@@H](OC(C)=O)[C@@H]1C (stereo not given in full) | 105%
COc1cc(/C=C/C(=O)c2ccc(F)cc2)ccc1OCCCCCOc1cc2c(cc1OC)C(=O)N1CCCC1C=N2 (stereo not given) | 8.85% (active)
CCCCOc1ccc(C(C)(C)c2ccc(OCCCC)cc2)cc1 | 101%
CCCCCCCC/C=C/CCCCCCCC1=NC(C)(C)CN1CCO | 77.3%
COc1cc(/C=C2\COc3ccc(O)c(O)c3C2=O)cc(OC)c1 | 0.0937% (active)
CCCCCCCC/C=C/CCCCCCCC1=NC(C)(C)CN1CC(C)O (stereo not given) | 73.4%
O=C1N(C2CCCCC2)C(=O)N1C1CCCCC1 | 35.5%
